Bioassay records from PubChem.
An excerpt weighted towards active compounds, which were near 2.9% of everything screened.
KDM5B inhibitor – blocks human KDM5B histone demethylase activity. AID 1347165. 2.6% of 220,000 active. KDM5B demethylase, FDH-coupled NADH fluorescence (FDH is formaldehyde dehydrogenase). Q9UGL1. Potency, µM (top dose mostly 57.7 µM), most hits filed as inhibitors; further: potency means the concentration at half of the fitted maximal effect; 0% is about no effect; nearly all actives have a fitted effect of over 70% in size
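Compound dilutions met 200 nM (final) KDM5BΔAP for 10 min at room temperature before substrate addition. The substrate mix held 12.5 µM H3K4me3 with cofactors 25 µM α-ketoglutarate and 50 µM Fe²⁺. NADH signal gain over 30 min defined activity.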
IP6K1 inhibitor – inhibitors of human IP6K1. Q92551. IP6K1 kinase, ADP-Glo luminescence, 2 h; active compounds read low. activity change, % (series mostly up to about 58 µM). 0.81% of 140,000 active. AID 1645851; in the data active means activity change below about -25%; further: on the % scale 0 is the no-effect control and ±100 the full control effect
Target sequence (Q92551 whole entry, looked up): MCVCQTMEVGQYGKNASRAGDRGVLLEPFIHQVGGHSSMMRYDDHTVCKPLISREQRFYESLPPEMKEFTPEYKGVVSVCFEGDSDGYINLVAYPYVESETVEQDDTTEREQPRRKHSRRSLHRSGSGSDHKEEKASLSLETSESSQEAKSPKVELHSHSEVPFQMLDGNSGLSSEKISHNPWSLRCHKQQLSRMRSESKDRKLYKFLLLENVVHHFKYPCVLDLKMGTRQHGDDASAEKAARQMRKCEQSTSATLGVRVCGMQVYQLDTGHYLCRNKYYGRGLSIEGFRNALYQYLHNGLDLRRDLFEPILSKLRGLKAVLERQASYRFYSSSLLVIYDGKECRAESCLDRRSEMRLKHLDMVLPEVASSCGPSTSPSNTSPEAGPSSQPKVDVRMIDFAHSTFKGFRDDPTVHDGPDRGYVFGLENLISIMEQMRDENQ
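ADP-Glo luminescence measures ADP made by human IP6K1 during a 2 h RT reaction with ATP/IP6 (mix at 1.3 mM/130 uM); top library doses 57.5 and 19.1 uM final.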
SNCA expr inh – SNCA gene expression inhibition | Potency, µM (top dose mostly 57.2 µM), inactives show top-dose activity change, negative = inhibition, most hits filed as inhibitors | AID 1671194 | HEK-293 SNCA-luciferase knock-in, luminescence, 24 h | 0.17% of 140,000 active;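 further: potency means the concentration at half of the fitted maximal effect; plate controls were DMSO cells for no effect and cell-free wells for full effect; nearly all actives have a fitted effect of over 45% in size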
SNCA viab count – counter-screen for SNCA expression inhibitors: cell viability; Potency, µM (series often up to 57.1 µM), for inactives: at the top dose activity change, negative = cytotoxicity, actives largely listed as cytotoxic; 0.12% of 150,000 active; HEK-293-SNCA-luc viability, GF-AFC fluorescence, 24 h; AID 1671193;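 further: potency means the concentration at half of the fitted maximal effect; 0% = DMSO-treated cells and -100% = medium-only wells without cells; nearly all actives have a fitted effect of over 30% in size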
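Cytotoxicity counterscreen: after 24 h compound treatment of genome-edited SNCA-luciferase HEK-293 cells, live-cell protease substrate GF-AFC read by fluorescence after 30 min; activity scaled between DMSO (0%) and medium-only (-100%), curves Hill-fitted.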
IP6K1 inh cnf – confirmation of human IP6K1 inhibitors; shares compounds with IP6K1 inhibitor; recombinant IP6K1 kinase, ADP-Glo luminescence, 2 h; Potency, µM (highest dose often 49 µM), inactives show at the highest dose activity change, negative = inhibition, hits mostly inhibitors; 13% of 1,200 active; AID 1645852; further: potency means the concentration at half of the fitted maximal effect; on the % scale 0 is the no-effect control and ±100 the full control effect; nearly all actives have a fitted effect of over 65% in size
Active calls of the source: *; i = inactive; ? = inconclusive; . = not tested or not shown; [ ] = remark or other dose. Unless noted, the call rests on the fitted dose curve; in most records, active means well fitted curve in the direction sought with a large enough effect; inconclusive means small, poorly fitted or top-dose-only effect, or another doubt; inactive means no such curve, though single readings can be large; an effect the other way counts as inactive or inconclusive.

SMILES | KDM5B inhibitor | IP6K1 inhibitor | SNCA expr inh | SNCA viab count | IP6K1 inh cnf
CCn1cnnc1-c1nn(C)c2c1CN(C(=O)CCn1nc(C)cc1C)CC2 | . | -8 | 17% | 13% | .
Cc1ccc(Br)cc1S(=O)(=O)Nc1ccc2cn[nH]c2c1 | i | . | . | . | .
COc1ccc(CN2CCC3(CC2)CNC(=O)c2ccccc2O3)cc1 | i | -13 | 8% | 0% | .
O=C(O)c1ccc(-c2ncc3cnc(-c4cccc(F)c4)cn23)cc1 | 35µM* | -30* | -10%[87.6 µM] | 4%[87.6 µM] | ?
COc1cc(/C=C(/C#N)c2ccccn2)ccc1OCc1cccc(C(F)(F)F)c1 | i | . | . | . | .
COc1cccc2c1cc1c(=O)n(CC(=O)NCc3ccc(C)o3)nc(C)n12 | ? | -30* | -7% | 8% | -4%
COc1cccc(N2C(=O)NC(=NC3CCCC3)C23CCCN(CC2CC2)C3)c1 (centres undefined) | i | -7 | -17% | -10% | .
Cc1[nH]c(/C=C2\C(=O)Nc3ccc(F)cc32)c(C)c1C(=O)NCCN1CCCC1 | . | -5 | . | -11% | 2%[18.9 µM]
Cc1ccc(OCC(=O)Nc2ccccc2OCc2cc(=O)n3ccccc3n2)cc1C | i | -27* | 29% | 10% | -4%
Cc1ccccc1C(=O)N1CCC2(CC1)C(=O)N(c1cccc(F)c1)C2c1ccccc1 (centres undefined) | . | 4 | ? | ? | .
CN1CCN(c2cc(=O)c3ccnc(-c4ccc(Cl)cc4)c3o2)CC1 | 35µM* | -32* | 6%[87.6 µM] | -5%[87.6 µM] | ?
COc1ccc(OCC(O)CN2CCC(=O)N(CC3CC3)Cc3ccccc32)cc1 (centres undefined) | . | -7 | . | . | .
Cc1ccc(-c2noc([C@@H]3Cc4nc[nH]c4CN3C(=O)NC(C)C)n2)cc1 | ? | 0 | ? | -13%[87.6 µM] | .
COc1cccc(N2CCN(C(=O)CCC[C@H]3NC[C@@H]4C[C@H]3CN(Cc3ccccc3)C4)CC2)c1 | 25µM* | -26* | -9% | 3% | 1%
N#Cc1c(O)c2c(-c3ccc(-c4ccccc4O)cc3)csc2[nH]c1=O | . | -46* | 0% | -34% | ?
COc1ccc(-c2cnc3[nH]cc(CC(=O)Nc4ccncc4)c3c2)cc1 | ? | -39* | -10%[87.6 µM] | -10%[87.6 µM] | ?
COc1ccc(-c2nc(-c3nonc3N)no2)cc1 | i | . | . | . | .
c1ccc(-c2cc3c(cn2)NCCN(Cc2ccsc2)C3)cc1 | 35µM* | -25* | -24%[87.6 µM] | 12%[87.6 µM] | -9%
CC(C)c1noc(CC2CCN(C(=O)Cc3ccc(F)cc3)CC2)n1 | i | -26* | 18% | -15% | -18%
CC(=O)c1c(C)nn(CCC(=O)N[C@@H]2CCNC[C@H]2O)c1C | i | 21 | -7% | -1% | .
CC(C)Cn1c(-c2cccc(Br)c2)nc2ccccc21 | ? | -33* | -20% | -11% | -23%
CSc1ccc(-c2cccc(C(=O)NCCN[S+](=O)([O-])c3cccs3)c2)cc1 | . | 6 | -13% | 8%[12.5 µM] | .
O=C1NC(=O)/C(=C/c2ccc3c(c2)OC(F)(F)O3)S1 | . | -37* | 119% | -5% | ?
Cc1cc(CS(=O)(=O)c2ccccc2)cc(OCc2ccc(CN3CCC[C@@H]3CO)cc2)c1 | . | -41* | . | -25% | 9%
O=C(NOC[C@H](O)CO)c1ccc(F)c(F)c1Nc1ccc(I)cc1F | . | -6 | -17% | -5% | -1%
SMILES | KDM5B inhibitor | IP6K1 inhibitor | SNCA expr inh | SNCA viab count | IP6K1 inh cnf
COc1ccc(-c2cn3c(n2)sc2cc(C(=O)NCc4cccs4)ccc23)cc1 | ? | -3 | 133% | -7% | .
COc1ccc(CCNC(=O)CN2C(=O)COc3ccccc32)cc1OC | i | -34* | -1% | -21% | 2%
Cn1cccc1C(=O)NCc1nnc2ccc(-c3ccccc3)nn12 | i | 3 | 10% | 3% | .
O=C(Nc1ccc(N2CCN(c3ccc(F)cc3)CC2)c(C(=O)O)c1)c1cccs1 | i | -27* | -17% | 13% | ?
Cc1noc(C)c1-c1cc2c(cc(-c3ccccc3)n2C)c(-c2ccnn2C)n1 | i | -45* | 17%[87.6 µM] | -17%[87.6 µM] | ?
Cc1nn(-c2ccccc2)c2c1C(C)N(C1CCN(C(=O)c3cccc(C(F)(F)F)c3)CC1)C2=O (centres undefined) | . | 0 | . | . | .
Cc1ccc(-n2ncc(C(=O)NCc3cccs3)c2C2CCN(C(=O)OC(C)(C)C)CC2)c(C)c1 | ? | -33* | ? | -17% | -4%
Cc1c(NC(=O)c2sc3c([N+](=O)[O-])cccc3c2Cl)cccc1-c1nc2ccccc2o1 | i | -28* | 9% | 12% | 7%
O=[S+]([O-])(NC1CCN(c2ccnc3ccnn23)CC1)c1cccc(C(F)(F)F)c1 | . | 11 | -3% | 15% | .
COc1ccc(-c2ccc(C(=O)N3CCCC3)c(Cl)c2)nn1 | . | -69* | . | . | ?
CN(Cc1ccccc1)c1nc2c(c(=O)n(Cc3ccccc3Cl)c(=O)n2C)n1C | i | . | . | . | .
CC(C)c1ccc(Nc2c(-c3ccsc3)nc3ccc(Cl)cn23)cc1 | i | -31* | 1% | 10% | -11%
Cc1c(C(=O)N(Cc2ccccc2F)C2CCS(=O)(=O)C2)oc2ccccc12 (centres undefined) | i | -61* | 7% | -22% | -21%
COc1ccccc1N1CCN(C(=O)C(OC)c2ccccc2)CC1=O (centres undefined) | i | -26* | ? | -1% | -16%
O=C(NOCC1CC1)c1ccc(F)c(F)c1Nc1ccc(I)cc1Cl | . | 11 | -33% | -21% | -14%
COc1ccc(-c2ccc(C(=O)NCc3ccccc3F)cc2)nn1 | . | 9 | . | . | .
CNC(=O)c1nc2sccn2c1-c1ccc(C(F)(F)F)cc1 | . | 7 | 7%[87.6 µM] | 16%[87.6 µM] | .
CCN(CC)S(=O)(=O)c1cc([N+](=O)[O-])ccc1N/N=C/c1cccs1 | i | . | . | . | .
COc1ccc(C(=O)NC2CCN(Cc3cccc(-c4cccs4)c3)CC2)cc1 | . | 11 | -12% | -3%[12.5 µM] | .
CCOC(=O)[C@@H]1[C@@H](OC)C(=O)N(Cc2ccccc2)C12CCN(C(=O)C1CCC1)CC2 | . | 3 | . | . | .
O=C(NCCc1ccccc1)c1ccc2nc(-c3ccccn3)oc2c1 | . | 0 | 118%[87.6 µM] | -1%[87.6 µM] | .
COc1cc(Nc2ccc([N+](=O)[O-])cc2C(=O)O)cc2ccccc12 | . | -25* | . | -15% | ?
O=C(O)Cn1ccc2cc(OCCc3cccc(-c4ccccc4)c3)cnc21 | ? | -15 | 1%[87.6 µM] | 5%[87.6 µM] | .
CN1CC[C@@H](c2c(O)cc(O)c3c(=O)cc(-c4ccccc4Cl)oc23)[C@@H](O)C1 | . | . | 0.22µM* | ? | ?
O=C(c1ccco1)N(Cc1cccnc1)c1nc2ccc(F)cc2s1 | i | -27* | 86% | -3% | -17%
CCCC(=O)c1cc(O)c(O)cc1O | . | -96* | 30% | -14% | ?
N=c1c2c(-c3ccccc3)cn(Cc3ccccc3)c2ncn1CCCO | . | . | . | . | -1%
Cc1oc(-c2ccc(C(=O)NCc3ccc(N(C)C)cc3)cc2)nc1COc1ccccc1 | ? | -25* | 15% | -6% | -10%
